Measurements reported in publication PMC5540273 (PLoS ONE, 2017).

test system: CDKL3; conditions: concentration: 1 μM, replicates: in singlicate; n = 1
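Further: KINOMEscan kinase panel screen.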

| SMILES | %Inh [%] |
| --- | --- |
| Cc1ccc(-c2cc(-c3c[nH]nc3-c3ccccn3)ccn2)cc1 [GW684088] | 0 |
| Cl.Oc1ccc(-c2nc(-c3ccccc3)[nH]c2-c2ccncc2)cc1 [SB-428218] | 0 |
| COc1ccc(C2=C(Nc3cccc(C(=O)O)c3)C(=O)NC2=O)cc1 [SB-390765] | 0 |
| COc1ccc2nc(-c3cccc(C)n3)nc(Nc3ccncc3)c2c1 [GSK204919] | 0 |
| CC1=C(C(=O)Nc2cc3cn[nH]c3cc2F)C(c2ccc(C(F)(F)F)cc2)CC(=O)N1 (stereo not shown) [GSK429286] | 0 |
| Cn1ccc2ncnc(Oc3cccc(C(=O)Nc4ccccc4)c3)c21 | 0 |
| Cl.NC(=O)c1cccc(Nc2nccc(Nc3ccc(Oc4cccc(Cl)c4)c(Cl)c3)n2)c1 [GW659008] | 0 |
| COc1ccc(Nc2nccc(-c3cccc(NC(=O)c4cc5cc(F)ccc5[nH]4)c3)n2)cc1 [GSK1229782] | 0 |
| O=C(Nc1n[nH]c2nc(-c3nccs3)c(Br)cc12)C1CCCC1 [SB-742609] | 0 |
| CCn1c(-c2ccccn2)nc2cnccc21 [SB-736398] | 0 |
| Cn1ccc2ncnc(Oc3ccc(Nc4nc5ccccc5[nH]4)cc3)c21 | 11 |
| CS(=O)(=O)c1ccc(-c2nc3n(c2-c2ccncc2)CCC3)cc1 [SKF-105942] | 0 |
| Nc1nc(-c2nccs2)c(-c2ccnc3ccccc23)s1 [GW693542] | 0 |
| COc1cccc(NC(=O)NC2CCN(c3ccnc(Nc4ccc(F)cc4)n3)C2)c1 (stereo not shown) [GSK1379721] | 0 |
| Cn1ccc2ncnc(Oc3ccc(NC(=O)Nc4ccccc4)cc3)c21 | 0 |
| Cc1csc(-c2nc(Nc3ccncc3)c3ccccc3n2)n1 [GW869640] | 19 |
| O=c1cc(N2CCOCC2)nc2n(Cc3cccc(Cl)c3Cl)ccn12 [GSK2286295] | 0 |
| COc1cc2ncnc(Nc3ccc4nc(-c5ccccc5)[nH]c4c3)c2cc1OC.Cl [GW282450] | 0 |

| SMILES | %Inh [%] |
| --- | --- |
| CCCc1ccc(S(=O)(=O)NC2CCN(c3ccnc(Nc4ccc(F)cc4)n3)C2)cc1 (stereo not shown) [GSK1379715] | 0 |
| COc1cc2nccc(Nc3ccc(NC(=O)c4ccc(C)cc4)c(O)c3)c2cc1OC.Cl [GW440132] | 0 |
| CCn1c(-c2cccnc2O)nc2cnccc21 [SB-736715] | 10 |
| O=C(Nc1n[nH]c2cc(-c3cccc(F)c3F)ccc12)C1CC1 [SB-733894] | 48 |
| Cc1c(O)cccc1Nc1ccnc2ccc(C(F)(F)F)cc12.Cl [GW466413] | 0 |
| COc1ccccc1-c1ccc2c(NC(=O)C3CC3)n[nH]c2n1 [SB-711239] | 20 |
| COC(=O)c1c(-c2ccccc2)c2cc(C(=O)O)ccc2c(=O)n1Cc1ccccc1 | 4 |
| Cc1ccc(NC(=O)Nc2cc(C(C)(C)C)nn2-c2ccccc2)cc1 [GSK1014915] | 0 |
| Cc1cc(NCC(c2ccccc2)c2ccccc2)nc(NCc2ccc(C(F)(F)F)cc2)n1 [GW497681] | 0 |
| Cc1cccc(-c2nc(-c3ccc(S(C)(=O)=O)cc3)sc2-c2ccnc(NCCc3ccccc3)c2)c1 | 10 |
| O=C(Nc1ccccc1)Nc1cccc(Oc2ccc3nccn3n2)c1 | 0 |
| COc1cccc(-c2cc(-c3c[nH]nc3-c3ccccn3)ccn2)c1 [GW680338] | 23 |
| CN(C)CCN(C)C(=O)c1cc(-c2ccncc2)c(-c2ccc(Cl)c(O)c2)o1.Cl.Cl [SB-710397] | 0 |
| COc1cc(Nc2nccc(N3CCC(NC(=O)Nc4cc(C)ccc4C)C3)n2)cc(OC)c1OC (stereo not shown) [GSK1379762] | 0 |
| Fc1cc(Cl)ccc1Nc1ccnc2cc(-c3ccc(CN4CCCCC4)o3)ccc12 [GW560116] | 0 |
| Cc1cccc(-c2nc(Nc3cccc(C(N)=O)c3)c3ccccc3n2)n1 [GW876019] | 0 |
| Clc1cc(Cl)cc(Nc2ccnc(Nc3cc(Cl)cc(Cl)c3)n2)c1 [GSK175726] | 0 |

test system: CDKL5; conditions: concentration: 1 μM, replicates: in singlicate; n = 1

| SMILES | %Inh [%] |
| --- | --- |
| Cc1ccc(-c2cc(-c3c[nH]nc3-c3ccccn3)ccn2)cc1 [GW684088] | 0 |
| Cl.Oc1ccc(-c2nc(-c3ccccc3)[nH]c2-c2ccncc2)cc1 [SB-428218] | 0 |
| COc1ccc(C2=C(Nc3cccc(C(=O)O)c3)C(=O)NC2=O)cc1 [SB-390765] | 13 |
| COc1ccc2nc(-c3cccc(C)n3)nc(Nc3ccncc3)c2c1 [GSK204919] | 0 |
| CC1=C(C(=O)Nc2cc3cn[nH]c3cc2F)C(c2ccc(C(F)(F)F)cc2)CC(=O)N1 (stereo not shown) [GSK429286] | 10 |
| Cn1ccc2ncnc(Oc3cccc(C(=O)Nc4ccccc4)c3)c21 | 0 |
| Cl.NC(=O)c1cccc(Nc2nccc(Nc3ccc(Oc4cccc(Cl)c4)c(Cl)c3)n2)c1 [GW659008] | 0 |
| COc1ccc(Nc2nccc(-c3cccc(NC(=O)c4cc5cc(F)ccc5[nH]4)c3)n2)cc1 [GSK1229782] | 0 |
| O=C(Nc1n[nH]c2nc(-c3nccs3)c(Br)cc12)C1CCCC1 [SB-742609] | 0 |
| CCn1c(-c2ccccn2)nc2cnccc21 [SB-736398] | 0 |
| Cn1ccc2ncnc(Oc3ccc(Nc4nc5ccccc5[nH]4)cc3)c21 | 0 |
| CS(=O)(=O)c1ccc(-c2nc3n(c2-c2ccncc2)CCC3)cc1 [SKF-105942] | 4 |
| Nc1nc(-c2nccs2)c(-c2ccnc3ccccc23)s1 [GW693542] | 4 |
| COc1cccc(NC(=O)NC2CCN(c3ccnc(Nc4ccc(F)cc4)n3)C2)c1 (stereo not shown) [GSK1379721] | 7 |
| Cn1ccc2ncnc(Oc3ccc(NC(=O)Nc4ccccc4)cc3)c21 | 17 |
| Cc1csc(-c2nc(Nc3ccncc3)c3ccccc3n2)n1 [GW869640] | 19 |
| O=c1cc(N2CCOCC2)nc2n(Cc3cccc(Cl)c3Cl)ccn12 [GSK2286295] | 2 |
| COc1cc2ncnc(Nc3ccc4nc(-c5ccccc5)[nH]c4c3)c2cc1OC.Cl [GW282450] | 1 |

| SMILES | %Inh [%] |
| --- | --- |
| CCCc1ccc(S(=O)(=O)NC2CCN(c3ccnc(Nc4ccc(F)cc4)n3)C2)cc1 (stereo not shown) [GSK1379715] | 0 |
| COc1cc2nccc(Nc3ccc(NC(=O)c4ccc(C)cc4)c(O)c3)c2cc1OC.Cl [GW440132] | 0 |
| CCn1c(-c2cccnc2O)nc2cnccc21 [SB-736715] | 0 |
| O=C(Nc1n[nH]c2cc(-c3cccc(F)c3F)ccc12)C1CC1 [SB-733894] | 0 |
| Cc1c(O)cccc1Nc1ccnc2ccc(C(F)(F)F)cc12.Cl [GW466413] | 0 |
| COc1ccccc1-c1ccc2c(NC(=O)C3CC3)n[nH]c2n1 [SB-711239] | 3 |
| COC(=O)c1c(-c2ccccc2)c2cc(C(=O)O)ccc2c(=O)n1Cc1ccccc1 | 21 |
| Cc1ccc(NC(=O)Nc2cc(C(C)(C)C)nn2-c2ccccc2)cc1 [GSK1014915] | 14 |
| Cc1cc(NCC(c2ccccc2)c2ccccc2)nc(NCc2ccc(C(F)(F)F)cc2)n1 [GW497681] | 0 |
| Cc1cccc(-c2nc(-c3ccc(S(C)(=O)=O)cc3)sc2-c2ccnc(NCCc3ccccc3)c2)c1 | 23 |
| O=C(Nc1ccccc1)Nc1cccc(Oc2ccc3nccn3n2)c1 | 2 |
| COc1cccc(-c2cc(-c3c[nH]nc3-c3ccccn3)ccn2)c1 [GW680338] | 0 |
| CN(C)CCN(C)C(=O)c1cc(-c2ccncc2)c(-c2ccc(Cl)c(O)c2)o1.Cl.Cl [SB-710397] | 2 |
| COc1cc(Nc2nccc(N3CCC(NC(=O)Nc4cc(C)ccc4C)C3)n2)cc(OC)c1OC (stereo not shown) [GSK1379762] | 7 |
| Fc1cc(Cl)ccc1Nc1ccnc2cc(-c3ccc(CN4CCCCC4)o3)ccc12 [GW560116] | 0 |
| Cc1cccc(-c2nc(Nc3cccc(C(N)=O)c3)c3ccccc3n2)n1 [GW876019] | 1 |
| Clc1cc(Cl)cc(Nc2ccnc(Nc3cc(Cl)cc(Cl)c3)n2)c1 [GSK175726] | 0 |
